From PubChem
IL-1B inflam inh: blocks inflammasome-driven IL-1 beta release; activity change, % at 57.5 µM; THP-1 LPS/ATP IL-1B secretion, AlphaLISA, 16 h; stronger effect = lower value; hit rate 4.7% among 360,000; in the data active = activity change below about -50%; inconclusive = mostly about -30% to -49%
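Secreted IL-1B measured by AlphaLISA bead assay after 16 h compound exposure of THP-1 cells; compounds (final up to 57.5 uM) added 1 h before LPS (250 ng/mL) and ATP (1.25 mM) stimulation; lower signal means less secretion.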
Gal4-VP16 FLuc: inhibits Gal4-VP16 luciferase reporter, ROR gamma counter-screen | AID 2546 | Potency, µM (titrated, usually from 53.6 µM), for the others: at the highest dose activity, negative = inhibition, most hits filed as inhibitors | hit rate 3.5% among 310,000 | Drosophila S2 Gal4-VP16 UAS-luciferase, luminescence, 20 h;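 also: Gal4-VP16 expression switched on by copper sulfate through the metallothionein promoter; potency is read from the fitted curve at half-maximal effect; nearly all actives have a fitted effect of over 50% in size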
DT40 TDP1 CPT: growth inhibition of DT40 Tdp1-/-;hTDP1 cells with camptothecin (screen for TDP1 inhibitors); chicken DT40 Tdp1-/-;hTDP1 cells + 20 nM CPT, ATP luminescence, 48 h; Potency, µM (top dose mostly 46.2 µM), for the others: at the top dose activity change, negative = growth inhibition, hits mostly inhibitors; hit rate 12% among 420,000; also: potency is read from the fitted curve at half-maximal effect; nearly all actives have a fitted effect of over 55% in size
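Chicken DT40 Tdp1-/- cells stably complemented with human TDP1 were seeded at 400 cells/well in medium containing 20 nM camptothecin, exposed to pin-transferred compounds, and grown at 37 °C for at least 48 hr. Viability was read as ATP luminescence.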
TDP1 cell noCPT: qHTS for Inhibitors of human tyrosyl-DNA phosphodiesterase 1 (TDP1): qHTS in cells in absence of CPT | AID 686978, 2013 | Potency, µM (highest dose often 46.2 µM), for inactives: top-dose activity change, negative = growth inhibition, actives largely listed as inhibitors | hit rate 15% among 420,000 | DT40 Tdp1-/- hTDP1 cells, no CPT, ATP luminescence, 48 h; also: potency is read from the fitted curve at half-maximal effect; nearly all actives have a fitted effect of over 55% in size
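Chicken DT40 Tdp1-/- cells stably complemented with human TDP1 were seeded at 400 cells/well with DMSO in place of 20 nM camptothecin. After compound pinning, cells grew at least 48 hr at 37 °C; viability read by CellTiter-Glo luminescence.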
LDHA inh: inhibitors of human lactate dehydrogenase A; activity change, % (values are at about 110 or 230 µM); AID 1347041; purified LDHA, NADH/diaphorase-resazurin fluorescence; stronger effect = lower value; hit rate 0.15% among 480,000; in the data active = activity change below about -30%; inconclusive = mostly about -25% to -30%;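 also: plate controls were DMSO wells for no effect and wells without enzyme for full effect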
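Resorufin fluorescence (ex540/em590), read at 0 and 20 min after diaphorase/resazurin addition, reports the NADH left after a 5 min room-temperature reaction of 2 nM human LDH5 with 0.06 mM NADH and 0.2 mM pyruvate.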
RORgamma inh: ROR gamma (mouse) transcription inhibition. Potency, µM (titrated, usually from 53.6 µM), for the others: at the highest dose activity change, negative = inhibition, actives largely listed as inhibitors. Drosophila S2 Gal4-RORgamma UAS-luciferase reporter, 20 h. hit rate 5.4% among 310,000. P51450. AID 2551; also: potency is read from the fitted curve at half-maximal effect; nearly all actives have a fitted effect of over 60% in size
Target sequence (P51450 whole entry, looked up, the tested form may be a part): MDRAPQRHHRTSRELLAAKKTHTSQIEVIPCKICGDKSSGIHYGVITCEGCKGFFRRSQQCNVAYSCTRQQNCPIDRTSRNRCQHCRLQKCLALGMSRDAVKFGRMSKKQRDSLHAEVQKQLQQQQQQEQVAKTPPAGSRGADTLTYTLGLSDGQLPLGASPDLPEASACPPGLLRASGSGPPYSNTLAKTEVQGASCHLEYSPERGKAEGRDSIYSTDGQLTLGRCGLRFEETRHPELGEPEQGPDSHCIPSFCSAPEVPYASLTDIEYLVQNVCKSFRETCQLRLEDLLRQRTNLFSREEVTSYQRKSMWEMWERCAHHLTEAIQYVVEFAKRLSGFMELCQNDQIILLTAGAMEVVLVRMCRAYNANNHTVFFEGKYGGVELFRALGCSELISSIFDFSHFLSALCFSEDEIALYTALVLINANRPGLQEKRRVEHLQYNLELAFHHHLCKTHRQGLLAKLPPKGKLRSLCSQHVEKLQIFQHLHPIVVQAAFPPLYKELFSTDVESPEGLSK
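ROR gamma transcriptional activity was tracked as Gal4-UAS luciferase output in stably transfected Drosophila Schneider cells, with compound added 1 hr before 700 uM copper sulfate induction and a 20 hr ambient-temperature incubation.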
* = called active by the depositor; [ ] = another dose, or the depositor's remark. Rows were chosen to be rich in hits. Some 18% of all compounds tested hit in one or more screens of this group. Unless noted, calls follow the shape of the dose curve; as a rule, active = well fitted curve in the direction sought with a large enough effect; inconclusive = small, poorly fitted or top-dose-only effect, or another doubt; inactive = no such curve, though single readings can be large; an effect the other way counts as inactive or inconclusive. Unless noted, % is scaled to controls: 0 for no effect and ±100 for the full control effect.

`CCN(CC)c1ccc(-c2nn3c(-c4ccccc4C)nnc3s2)cc1` gave LDHA inh -6.
Screening Cc1cccc(-c2nnc(SCc3nc4ccccc4[nH]3)n2Cc2ccco2)c1 returned IL-1B inflam inh -16, Gal4-VP16 FLuc -4%, DT40 TDP1 CPT inconclusive, TDP1 cell noCPT inconclusive, LDHA inh 1 and RORgamma inh -44%.
`O=C(Nc1ccc(CN2CCOCC2)cc1)c1cccs1` gave IL-1B inflam inh 2, Gal4-VP16 FLuc -16%, DT40 TDP1 CPT -1%, TDP1 cell noCPT -17%, LDHA inh -1 and RORgamma inh -40%.
`Cc1cc(Cl)cc(C)c1OCC(=O)NCc1cccc(NC(=O)C2CC2)c1` gave LDHA inh -4.
Screening Cc1ccc(S(=O)(=O)Nc2ccc3c(c2)nc(CCN2CCCC2)n3C)cc1 returned IL-1B inflam inh -76*, Gal4-VP16 FLuc -15%, DT40 TDP1 CPT inconclusive, TDP1 cell noCPT inconclusive, LDHA inh -1 and RORgamma inh -39%.
For COc1ccc(N/C=C/C(=O)c2ccc(C)c(C)c2)cc1Cl the results were LDHA inh 5.
Screening O=C(/C=C/c1cccc(Cl)c1Cl)c1ccccc1OC(F)F returned LDHA inh 9.
Screening O=C(Nc1ccccc1)c1sccc1Oc1ccc([N+](=O)[O-])cc1F returned IL-1B inflam inh -11, Gal4-VP16 FLuc -5%, DT40 TDP1 CPT 21µM*, TDP1 cell noCPT 21µM*, LDHA inh 1 and RORgamma inh -30%.
O=C(CN1CCN(S(=O)(=O)c2ccc(Cl)c(C(F)(F)F)c2)CC1)NC(=O)NC1CCCCC1 was read as IL-1B inflam inh -15, DT40 TDP1 CPT 21µM*, TDP1 cell noCPT inconclusive and LDHA inh 2.
Screening Cc1ccccc1CCNC(=O)c1cc(C2CC2)nc2c1cnn2C(C)C returned IL-1B inflam inh -24, DT40 TDP1 CPT 21µM*, TDP1 cell noCPT inconclusive and LDHA inh -1.
CCc1ccc2oc(C(=O)NCc3ccncc3)cc(=O)c2c1 was read as LDHA inh -14.
CCCCCCc1cc2cc(C(=O)NC)c(=N)oc2cc1O was read as IL-1B inflam inh -2, Gal4-VP16 FLuc -2%, DT40 TDP1 CPT inconclusive, TDP1 cell noCPT 21µM*, LDHA inh 0 and RORgamma inh 10%.
Screening O=C(Nc1ccccc1O)c1ccc(Cl)cc1 returned IL-1B inflam inh 114, Gal4-VP16 FLuc -19%, DT40 TDP1 CPT 16µM*, TDP1 cell noCPT 23µM*, LDHA inh -4 and RORgamma inh 14%.
Cc1c(C(=O)NN)[nH]c2ccc([N+](=O)[O-])cc12 was read as IL-1B inflam inh 10, Gal4-VP16 FLuc inconclusive, DT40 TDP1 CPT 25%, TDP1 cell noCPT -3%, LDHA inh -10 and RORgamma inh 11µM*.
For COc1ccc(NC(=O)C(CC(C)C)NC(=O)C2CCC(C)CC2)c(OC)c1 (configuration not stated) the results were IL-1B inflam inh inconclusive, Gal4-VP16 FLuc 6%, DT40 TDP1 CPT 15µM*, TDP1 cell noCPT inconclusive, LDHA inh 2 and RORgamma inh 6%.
For CCN(C(=O)Cn1nc(-c2ccc(C)c(C)c2)ccc1=O)c1cccc(C)c1 the results were LDHA inh 2.
`O=C(O)c1ccccc1C(=O)Nc1nc(-c2ccc3ccccc3c2)cs1` gave IL-1B inflam inh 1, Gal4-VP16 FLuc -3%, DT40 TDP1 CPT 3%, TDP1 cell noCPT -3%, LDHA inh -14 and RORgamma inh 23%.
Screening O=C(CNC1CCCCCC1)Nc1ccccc1N1CCCCC1 returned IL-1B inflam inh -21, Gal4-VP16 FLuc 0%, DT40 TDP1 CPT inconclusive, TDP1 cell noCPT 21µM*, LDHA inh -4 and RORgamma inh -32%.
CC(C)n1cc2c(C(F)(F)F)cc(=O)n(CCC(=O)O)c2n1 was read as LDHA inh 5.
Screening Cc1ccc2c(CN3CCN(C(=O)c4ccco4)CC3)cc(=O)oc2c1 returned LDHA inh 1.
For Cn1c(-c2ccc(S(=O)(=O)N3CCCC3)cc2)csc1=Nc1ccc(Cl)c(Cl)c1 the results were DT40 TDP1 CPT 9.2µM*, TDP1 cell noCPT 4.1µM* and LDHA inh 0.
`O=C(CNC(=O)c1ccc(Br)o1)Nc1cccc(-c2cnc3ccccc3n2)c1` gave IL-1B inflam inh 90, Gal4-VP16 FLuc -7%, DT40 TDP1 CPT inconclusive, TDP1 cell noCPT 7.3µM*, LDHA inh -9 and RORgamma inh 7%.
For Cc1ccc(S(=O)(=O)Nc2ccc(Cl)cc2)cc1NC(=O)c1cc2c(s1)CCCC2 the results were IL-1B inflam inh -64*, Gal4-VP16 FLuc -5%, DT40 TDP1 CPT inconclusive, TDP1 cell noCPT inconclusive, LDHA inh -2 and RORgamma inh inconclusive.
Screening COCCn1c(=NC(=O)CSC(C)=O)sc2cc(OC)ccc21 returned IL-1B inflam inh -21, Gal4-VP16 FLuc -4%, DT40 TDP1 CPT inconclusive, TDP1 cell noCPT inconclusive, LDHA inh -4 and RORgamma inh -19%.
Screening COc1cc(-c2nn3c(COc4ccccc4)nnc3s2)cc(OC)c1OC returned IL-1B inflam inh 42, Gal4-VP16 FLuc -4%, DT40 TDP1 CPT -13%, TDP1 cell noCPT -26%, LDHA inh -1 and RORgamma inh -2%[10 µM].
Screening COc1cc(C(=O)N/N=C(\C)c2ccccn2)cc(OC)c1OC returned IL-1B inflam inh 32, Gal4-VP16 FLuc -7%, DT40 TDP1 CPT 12µM*, TDP1 cell noCPT 8.2µM*, LDHA inh -3 and RORgamma inh 7%.
For COc1ccc(NC(=O)c2ncoc2-c2cccc(C)c2)c(OC)c1 the results were LDHA inh -12.
`Cc1cccc(/C=C/C(=O)N(Cc2ccco2)C2CC2)c1` gave LDHA inh -5.
Screening Cc1oc2cc(OCC(=O)Nc3ccc4c(c3)OCO4)ccc2c(=O)c1-c1ccccc1 returned LDHA inh 6.
Screening CC(=O)Nc1ccc(CN2CCN(CCc3ccccc3)C(CCO)C2)cc1 (configuration not stated) returned IL-1B inflam inh -79*, Gal4-VP16 FLuc 1%, DT40 TDP1 CPT 13%, TDP1 cell noCPT -9%, LDHA inh -1 and RORgamma inh -12%.
CCOc1ccccc1NC(=O)Cn1c(=O)oc2cc(S(=O)(=O)NCc3ccccc3)ccc21 was read as DT40 TDP1 CPT 13µM*, TDP1 cell noCPT inconclusive and LDHA inh -11.
`CCC(O)CNC(=O)c1cnn(-c2ncc3c(n2)-c2ccccc2CCC3)c1C1CC1` (configuration not stated) gave DT40 TDP1 CPT -1% and TDP1 cell noCPT inconclusive.
